# Source: PubChem (several laboratories)
# Compounds with a hit are over-represented: about 3.9% of the library has one in this group of screens.
# GDH-TPI counter-1 – counter-screen for M. tuberculosis FBA inhibitors: GDH-TPI coupled enzymes | AID 588335 | inhibition, % at 4.8 µM | GDH-TPI coupled enzyme counterscreen, NADH absorbance | actives 1.2% (n = 360,000); in the data active = inhibition above about 30%
# Vc quorum ag – induces V. cholerae light production without autoinducers; V. cholerae BH1578 lux reporter, luminescence, 6 h; activation, % at 18.7 µM; actives 0.16% (n = 350,000); AID 588436; in the data active = activation mostly above about 9.7%, no sharp cut-off
# 3CLpro inhibitor – SARS-CoV 3CLpro protease inhibition | P0C6X7 | recombinant SARS-CoV 3CLpro, quenched FRET peptide cleavage | inhibition, % at 6 µM | actives 0.14% (n = 290,000) | AID 1706; in the data active = inhibition above about 12%
# PrPC surface inh – inhibitors of human cell surface prion protein PrPC; inhibition, % at 13.8 µM; TR-FRET read-out; actives 0.43% (n = 370,000); P04156; in the data active = inhibition above about 24%
# FBA Mtb inh – inhibits M. tuberculosis FBA enzyme. inhibition, % at 1 µM. actives 2.3% (n = 360,000). purified M. tuberculosis FBA, fluorescence read-out. P9WQA3. AID 588726
# Target sequence (P9WQA3 whole entry, looked up): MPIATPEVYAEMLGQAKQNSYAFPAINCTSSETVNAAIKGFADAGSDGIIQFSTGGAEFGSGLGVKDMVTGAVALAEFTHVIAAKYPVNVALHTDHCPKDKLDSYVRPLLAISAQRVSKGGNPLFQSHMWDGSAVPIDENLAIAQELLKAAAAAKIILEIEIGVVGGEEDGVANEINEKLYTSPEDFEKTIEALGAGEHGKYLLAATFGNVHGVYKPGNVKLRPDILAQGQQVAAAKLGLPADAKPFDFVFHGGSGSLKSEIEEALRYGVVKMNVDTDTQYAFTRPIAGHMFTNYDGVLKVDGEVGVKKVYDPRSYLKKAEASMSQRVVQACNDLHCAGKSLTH
# Mtb FBA inh conf – Mtb FBA inhibition, confirmed. shares compounds with FBA Mtb inh. purified M. tuberculosis FBA, fluorescence read-out. inhibition, % at 1 µM. actives 78% (n = 5,600)
# GDH-TPI counter-2 – inhibits GDH-TPI coupling enzymes, flagging Mtb FBA hits; shares compounds with FBA Mtb inh; GDH-TPI coupled enzyme counterscreen, fluorescence; inhibition, % at 1 µM; actives 81% (n = 5,600); AID 652141; in the data active = inhibition above about 10%
# GDH-TPI DR – counter-screen for M. tuberculosis FBA inhibitors: GDH-TPI dose response | shares compounds with FBA Mtb inh | GDH-TPI coupled enzyme assay, fluorescence, artifact counterscreen | IC50, µM | actives 79% (n = 170) | AID 652145; call rule not given here
# A number is an active result; n = inactive; x = no result given; + = active, no number. Cut-off read from the data, not from the text of the source, unless noted: active = inhibition above about 27%; inactive = the rest.
SMILES,GDH-TPI counter-1,Vc quorum ag,3CLpro inhibitor,PrPC surface inh,FBA Mtb inh,Mtb FBA inh conf,GDH-TPI counter-2,others
O=C(O)CC/C(=N/NC(=O)c1cn(-c2ccccc2)nc1-c1ccccc1)C(=O)O,n,n,n,n,31,66,64,
COc1cc(OC)cc(C(=O)N2CCN(c3ccc(N4CCOCC4)nn3)CC2)c1,n,n,x,n,28,n,n,
COc1ccc2[nH]c(=O)c(-c3noc(-c4ccccc4)n3)cc2c1,n,n,n,n,32,165,117,
COc1ccc2c(c1)c1ncn(CCN3CCCCC3)c(=O)c1n2C,n,n,n,n,100,107,88,
COc1ccc(-c2cc(-c3ccccc3)c(C#N)c(SCC(=O)O)n2)cc1,n,n,x,n,47,n,n,GDH-TPI DR=2.5
Cc1cc(C)nc(NC(=O)Cc2cccs2)n1,n,n,n,n,32,113,87,
CCC1(c2ccccc2)NC(=O)N(CC(=O)Nc2ccc(OC)nc2)C1=O (stereo unspecified),n,n,n,n,n,x,x,
Cc1nc(C)c(C(=O)N2CCCC(C(=O)c3cc(F)ccc3F)C2)s1 (stereo unspecified),n,n,n,n,n,x,x,
O=S(=O)(Nc1cccc(-c2cn3c(n2)SCC3)c1)c1cccs1,n,n,n,n,32.1,97.8,96.3,
OCCNCc1c(OCc2ccc(Cl)cc2)ccc2ccccc12,n,n,n,n,n,x,x,
COc1ccccc1NC(=O)CSc1nc2c(sc3ccccc32)c(=O)n1CCN(C)C,n,n,n,n,51,76,60,
C=CCn1c(=O)c(C(=O)Nc2ccccc2C)c(O)c2ccccc21,n,n,n,n,n,x,x,
OC[C@@H]1CN(Cc2ccc(Cl)cc2)C[C@H](n2cnc3c(NC4CC4)ncnc32)O1,n,n,x,n,n,x,x,
CCCCc1cc(=O)oc2cc(C)cc(OC(C)C(=O)NCc3cccnc3)c12 (stereo unspecified),n,n,n,n,56,55,43,
N#C/C(=N\Nc1ccc(F)cc1)C(=O)C1CC1,n,n,n,n,37,63,59,
COc1ccc(NCc2cc(=O)oc3cc(NC(C)=O)ccc23)cc1,n,n,n,n,73,121,88,
CCCCN1C(=O)C(CC(=O)NCc2ccco2)CC(C(=O)N(CC)CC)=C1C (stereo unspecified),n,n,x,n,n,x,x,
Cc1ccc(OCc2nnc(SCC(=O)Nc3ccc(S(=O)(=O)Nc4cc(C)nc(C)n4)cc3)n2Cc2ccco2)cc1,x,x,x,n,x,x,x,
CS(=O)(=O)c1ccc(NC(=O)CCCc2nc3ccccc3c(=O)[nH]2)cc1,n,n,x,n,n,x,x,
COc1ccc(-c2nc3ccc(N4CCCC4)cc3c(=O)[nH]2)cc1OC,n,n,n,n,27,n,n,
O=C(O)CCCc1ccc2ccc3cccc4ccc1c2c34,35,n,n,n,56,+,+,
CCCCCCc1c(C)c2ccc(OCC(=O)N[C@@H](Cc3ccccc3)C(=O)O)cc2oc1=O,n,n,n,n,73,+,+,
Nc1nc(-c2cccs2)c(CC(=O)O)s1,n,n,n,n,n,x,x,
Cc1ccc(C(C)C)cc1OCC(=O)Nc1ccc(N2CCCCC2)cc1,n,n,x,n,n,x,x,
Cc1[nH]c2ccccc2c1-c1nc2ccccc2[nH]1,n,n,n,n,n,x,x,
SMILES,GDH-TPI counter-1,Vc quorum ag,3CLpro inhibitor,PrPC surface inh,FBA Mtb inh,Mtb FBA inh conf,GDH-TPI counter-2,others
Cc1c(C)c2ccc(OCC(=O)NC(Cc3ccc(Cl)cc3)C(=O)O)cc2oc1=O (stereo unspecified),n,n,n,n,96,116,79,
CCOC(=O)C1(Cc2ccccc2)CCCN(C(=O)c2ccc(-n3ccnc3)cc2)C1 (stereo unspecified),n,n,n,n,n,x,x,
Cn1c2ccc(F)cc2c2ncn(CC3CCCO3)c(=O)c21 (stereo unspecified),n,n,n,n,27,176,180,
Cc1cc2nc(-c3ccccc3)cc(=O)n2[nH]1,n,n,n,n,47.3,+,+,
CC1=C(C#N)C(c2cccnc2)C2=C(CC(c3ccc(Cl)cc3)CC2=O)N1 (stereo unspecified),n,n,n,n,70,n,n,
O=C(COC(=O)c1ccccc1NCCO)Nc1cc(C(F)(F)F)ccc1N1CCOCC1,n,n,n,n,70,n,n,
O=C(CN(C(=O)CCC(=O)Nc1nccs1)c1cccc(F)c1)NCCc1ccccc1,n,n,n,n,n,x,x,
CCCN(CCC)Cc1cc(=O)oc2cc(OC)ccc12,x,x,x,n,51,n,n,
CCC(=O)Nc1nnc(-c2ccncc2)s1,n,n,n,n,43,100,89,
CCc1nc(N2CCN(C(C)=O)CC2)c2c3c(sc2n1)CC(C(C)(C)C)CC3 (stereo unspecified),n,n,n,n,n,x,x,
Cc1c(Cc2ccccc2)c(=O)oc2cc(OCC(=O)NC(Cc3ccc(Cl)cc3)C(=O)O)ccc12 (stereo unspecified),n,n,n,n,92,170,151,
COCOc1ccc(-c2cc(=O)c3c(OCOC)cc(OCOC)cc3o2)cc1,n,n,x,x,64,106,64,
N#C/C(=C\c1ccc(Cl)cc1Cl)c1n[nH]c(Cn2cncn2)n1,n,n,n,n,36.2,+,164.8,
Cc1ccc(NC(=O)c2cc(F)c(F)cc2Cl)nc1,n,n,n,n,82,136,124,
CC(=O)Nc1ccc(-c2ccnc3c2CC(C(=O)NCc2ccco2)O3)cc1 (stereo unspecified),n,n,x,n,n,x,x,
Nc1c(-c2ccc(F)cc2)nc2ncccn12,x,x,x,n,x,x,x,
N#C/C(=C\c1cccnc1)c1ccccn1,n,n,n,n,37,45,41,
CC(C)c1ccc(NC(=S)N2CCN(C)CC2)cc1,n,n,n,n,32.1,n,n,
CN(C)c1ccc(-c2ccnc3c2CC(C)(C(=O)Nc2ccc(Cl)c(C(F)(F)F)c2)O3)cc1 (stereo unspecified),n,n,x,n,84,54,40,
Cc1cc(OCC(=O)NCCCN2CCCC2=O)c2c(C)c(C)c(=O)oc2c1,n,n,n,n,80,+,+,
Cc1c(OCC(=O)NCCCN2CCCC2=O)ccc2c3c(c(=O)oc12)CCC3,n,n,n,n,n,x,x,
CCC(C)C(=O)Nc1cc(C(=O)OC)ccc1C(=O)OC (stereo unspecified),n,n,n,x,n,x,x,
N#Cc1cc(-c2cccc(Cl)c2)c[nH]c1=O,n,n,n,n,46,n,n,GDH-TPI DR=4.1
O=C(O)c1cc(S(=O)(=O)Nc2ccccc2C(=O)O)ccc1O,n,n,n,n,29,n,n,GDH-TPI DR=n
Clc1cncc(Cl)c1NNc1c2ccccc2nc2ccccc12,n,n,n,n,39,81,66,
CC[C@@H](CCC(=O)N(c1ccccc1)c1ccccc1)c1ccc(C)cc1,x,x,x,n,x,x,x,
COc1ccc(-c2nc3ccccn3c2NCc2ccc3c(c2)OCO3)cc1,n,n,n,n,n,x,x,
